Results taken from PubChem BioAssay (Tox21).
Where “and” joins values, the source holds several entries; their conditions need not be identical. Identical values can stand only once. Records with an inconclusive call do not appear. The source holds several records for some structures; these can differ, active in one and inactive in another. Calls of active or inactive are those of the source. Unless noted, calls come from the whole dose curve.

What was measured:
[1] = Nuclear factor erythroid 2-related factor 2/antioxidant responsive element (Nrf2/ARE) small molecule agonists: qHTS cell viability counter screen in human keratinocytes (AID 1919968; active = well fitted curve in the direction sought with a large enough effect in the repeat runs; an effect the other way counts as inactive or inconclusive; note: nearly all actives have a fitted effect of over 55% in size)
Outline: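 Viability counter-screen: KeratinoSens reporter cells, DMSO-delivered compounds, 23 h at 37 C, CellTiter-Fluor fluorescence.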

[2] = Nuclear factor erythroid 2-related factor 2/antioxidant responsive element (Nrf2/ARE) small molecule agonists: luciferase reporter gene qHTS assay in human keratinocytes (AID 1919969); note: nearly all actives have a fitted effect of over 35% in size; note: potency is the fitted concentration of half-maximal effect
[3] = molecular target: Gonadotropin-releasing hormone receptor (Homo sapiens) (UniProt P30968); test: Human gonadotropin-releasing hormone receptor (GnRHR) small molecule agonists, calcium flux assay in GnRHR-HEK293 cells (AID 1920063); note: nearly all actives have a fitted effect of over 35% in size
Chain of Gonadotropin-releasing hormone receptor (Homo sapiens) (P30968 whole entry, looked up): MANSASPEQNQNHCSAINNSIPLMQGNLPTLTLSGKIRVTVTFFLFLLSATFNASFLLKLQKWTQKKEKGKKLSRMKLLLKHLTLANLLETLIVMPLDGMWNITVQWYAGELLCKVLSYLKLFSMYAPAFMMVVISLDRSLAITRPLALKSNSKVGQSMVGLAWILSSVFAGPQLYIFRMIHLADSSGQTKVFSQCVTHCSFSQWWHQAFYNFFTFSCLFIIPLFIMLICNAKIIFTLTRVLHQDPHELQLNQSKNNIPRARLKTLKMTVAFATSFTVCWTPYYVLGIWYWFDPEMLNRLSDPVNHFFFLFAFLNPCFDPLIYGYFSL
Outline: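 Tox21-format agonist screen using human GnRHR-expressing HEK293 cells and a fluorescent calcium dye; kinetic 3-min fluorescence reading after compound addition, 15-point concentration series run in triplicate.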

[4] = molecular target: KiSS-1 receptor (Homo sapiens) (UniProt Q969F8); test: Human kisspeptin (KISS1R) small molecule agonists, calcium flux assay in KISS1R-HEK293 cells (AID 1920064; active = well fitted curve in the direction sought with a large enough effect in the repeat runs; an effect the other way counts as inactive or inconclusive)
Chain of KiSS-1 receptor (Homo sapiens) (Q969F8 whole entry, looked up): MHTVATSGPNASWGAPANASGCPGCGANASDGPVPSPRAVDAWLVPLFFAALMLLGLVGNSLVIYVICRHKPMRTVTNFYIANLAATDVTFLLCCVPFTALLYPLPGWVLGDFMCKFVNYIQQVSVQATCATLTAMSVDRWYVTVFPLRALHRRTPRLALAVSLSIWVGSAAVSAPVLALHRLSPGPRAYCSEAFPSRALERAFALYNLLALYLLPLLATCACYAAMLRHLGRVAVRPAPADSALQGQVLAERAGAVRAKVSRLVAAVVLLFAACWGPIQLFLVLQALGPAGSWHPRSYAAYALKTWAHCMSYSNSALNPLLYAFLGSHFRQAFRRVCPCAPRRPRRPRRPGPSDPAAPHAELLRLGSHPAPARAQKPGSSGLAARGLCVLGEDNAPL
Outline: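 Intracellular calcium mobilization in KISS1R-HEK293 cells was recorded by fluorescence (Ex/Em 480/540) for 3 min following compound addition to cells pre-loaded 1 h with calcium dye.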

[5] = G protein-coupled receptor (GPCR) small molecule agonists, calcium flux assay: HEK293 wild type cell line counter screen (AID 1920065)
Outline: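 In this agonist-mode screen, ATP is the positive control and DMSO the vehicle. Cells grow 18 h before a 1 h dye incubation at 37 C; signal is taken at Ex/Em 480/540 over 3 min.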

[6] = p53 small molecule agonists, cell-based qHTS assay with human liver microsomes (AID 1963577)
Outline: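 p53RE-bla reporter cells were pre-incubated 5 h at 37 C, then treated with compounds plus human liver microsomes (0.5 mg/mL final) and NADPH (0.5 mg/mL final) for 16 h at 37 C. Beta-lactamase activity was read by LiveBLAzer fluorescence after 2 h at room temperature.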

[7] = p53 small molecule agonists, cell-based qHTS assay: qHTS cell viability counter screen (AID 1963581); note: nearly all actives have a fitted effect of over 45% in size
Outline: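 Compounds are pinned onto HCT-116 p53RE-bla cells and left 16 h at 37 C. Following the reporter FRET read, ATP is quantified by CellTiter-Glo luminescence after 30 min at room temperature.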

[8] = molecular target: 5-hydroxytryptamine receptor 2A (Homo sapiens) (UniProt P28223); test: 5-hydroxytryptamine receptor 2A (HTR2A) small molecule antagonists, cell-based qHTS assay (AID 1963586); note: nearly all actives have a fitted effect of over 45% in size
Chain of 5-hydroxytryptamine receptor 2A (Homo sapiens) (P28223 whole entry, looked up): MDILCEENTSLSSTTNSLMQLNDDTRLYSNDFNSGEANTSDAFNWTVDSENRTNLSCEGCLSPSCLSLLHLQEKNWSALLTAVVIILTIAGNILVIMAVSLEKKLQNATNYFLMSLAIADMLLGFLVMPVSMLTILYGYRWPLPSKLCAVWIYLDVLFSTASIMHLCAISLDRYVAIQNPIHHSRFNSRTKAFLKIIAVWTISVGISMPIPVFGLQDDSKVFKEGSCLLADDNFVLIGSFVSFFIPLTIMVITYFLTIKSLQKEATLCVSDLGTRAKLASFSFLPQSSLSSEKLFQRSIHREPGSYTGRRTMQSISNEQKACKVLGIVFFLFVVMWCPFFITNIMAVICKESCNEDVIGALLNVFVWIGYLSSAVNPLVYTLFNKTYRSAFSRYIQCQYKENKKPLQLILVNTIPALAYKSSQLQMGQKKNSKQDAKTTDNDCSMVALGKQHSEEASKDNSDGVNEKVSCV
Outline: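 Antagonist-mode intracellular calcium assay: DOI (4 nM) added after 5 min compound pre-incubation at room temperature to dye-loaded HTR2A-CHO cells. Fluorescence followed for 3 min, sampled every second.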

[9] = molecular target: 5-hydroxytryptamine receptor 2A (Homo sapiens) (UniProt P28223); test: 5-hydroxytryptamine receptor 2A (HTR2A) small molecule agonists, cell-based qHTS assay (AID 1963587); note: nearly all actives have a fitted effect of over 30% in size
Outline: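 CHO cells stably expressing human HTR2A, plated 18 h, loaded with calcium dye 1 h at 37 C. Agonist mode: compounds added and intracellular calcium fluorescence recorded kinetically for 2 min at 1 sec intervals.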

[10] = molecular target: Muscarinic acetylcholine receptor M1 (Homo sapiens) (UniProt P11229); test: Cholinergic receptor muscarinic 1 (CHRM1) small molecule antagonists, cell-based qHTS assay (AID 1963588); note: nearly all actives have a fitted effect of over 40% in size
Chain of Muscarinic acetylcholine receptor M1 (Homo sapiens) (P11229 whole entry, looked up): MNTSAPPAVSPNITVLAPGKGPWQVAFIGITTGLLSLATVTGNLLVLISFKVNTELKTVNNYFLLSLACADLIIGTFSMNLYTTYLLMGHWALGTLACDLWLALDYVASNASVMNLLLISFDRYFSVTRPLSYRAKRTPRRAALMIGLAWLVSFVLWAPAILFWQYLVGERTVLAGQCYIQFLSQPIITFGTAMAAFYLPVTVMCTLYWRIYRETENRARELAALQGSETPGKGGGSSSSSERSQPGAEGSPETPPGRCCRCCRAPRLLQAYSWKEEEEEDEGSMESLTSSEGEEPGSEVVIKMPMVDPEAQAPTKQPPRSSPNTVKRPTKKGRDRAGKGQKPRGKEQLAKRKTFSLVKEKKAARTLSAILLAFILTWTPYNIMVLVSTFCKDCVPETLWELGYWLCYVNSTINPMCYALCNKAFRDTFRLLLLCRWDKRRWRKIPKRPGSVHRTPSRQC
Outline: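 CHRM1-CHO calcium-flux assay, antagonist mode. Cells were seeded 18 h, dye-loaded 1 h at 37 C and given compound for 5 min at RT, then acetylcholine was added at 50nM. FDSS fluorescence was read 3 min; 15 concentrations, three runs.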

[11] = molecular target: Muscarinic acetylcholine receptor M1 (Homo sapiens) (UniProt P11229); test: Cholinergic receptor muscarinic 1 (CHRM1) small molecule agonists, cell-based qHTS assay (AID 1963589); note: nearly all actives have a fitted effect of over 35% in size
Outline: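 Stable CHRM1-CHO cells (human receptor) were incubated 18 h, dye-loaded for 1 h at 37 C and exposed to test compounds for agonist activity, with calcium-dependent fluorescence followed kinetically.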

[12] = cAMP Responsive Elements (CRE) small molecule antagonists, cell-based qHTS assay (AID 1963591; active = well fitted inhibition curve with a large enough effect in the signal ratio in the repeat runs, not every such curve was filed as active; the % refers to the signal ratio)
Outline: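 qHTS in CRE-bla HEK 293T cells: compound in DMSO, then 0.25 uM NKH477 (final), 3 h at 37 °C/5% CO2; beta-lactamase FRET read-out after 2 h substrate incubation.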

[13] = molecular target: Beta-2 adrenergic receptor (Homo sapiens) (UniProt P07550); test: Adrenergic beta2 receptor (ADRB2) small molecule antagonists, cell-based qHTS assay (AID 1963592); note: series mostly up to about 92 µM; nearly all actives have a fitted effect of over 50% in size
Chain of Beta-2 adrenergic receptor (Homo sapiens) (P07550 whole entry, looked up): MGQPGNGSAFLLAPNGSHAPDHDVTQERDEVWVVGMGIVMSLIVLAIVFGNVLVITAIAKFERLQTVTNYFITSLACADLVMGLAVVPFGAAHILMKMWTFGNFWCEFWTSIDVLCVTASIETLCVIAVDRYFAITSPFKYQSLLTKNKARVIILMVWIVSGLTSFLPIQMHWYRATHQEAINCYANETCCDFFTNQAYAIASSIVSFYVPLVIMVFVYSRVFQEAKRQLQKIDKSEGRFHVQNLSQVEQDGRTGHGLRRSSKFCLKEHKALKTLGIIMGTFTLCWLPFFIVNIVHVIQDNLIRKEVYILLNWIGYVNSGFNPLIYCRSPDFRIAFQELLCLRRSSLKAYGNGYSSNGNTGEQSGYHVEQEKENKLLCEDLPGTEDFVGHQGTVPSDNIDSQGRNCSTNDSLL
Outline: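 Cells (CHO, stable ADRB2 overexpression) incubated 18-20hr at 37C; compounds added from DMSO; agonist mix (1nM isoproterenol, 100uM IBMX, 25uM Ro-20-1724) added; 0.5hr RT; d2-cAMP and anti-cAMP-cryptate added; 1hr RT; 665/615 nm read.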

[14] = molecular target: Beta-2 adrenergic receptor (Homo sapiens) (UniProt P07550); test: Adrenergic beta2 receptor (ADRB2) small molecule agonists, cell-based qHTS assay (AID 1963593);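 note: CHO cells stably overexpressing human ADRB2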
Outline: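 CHO cells stably over-expressing ADRB2 were plated overnight at 37C, then dosed with compounds plus a stimulation mix containing 100uM IBMX and 25uM Ro-20-1724 for 0.5hr at room temperature. cAMP was measured by HTRF competition, 1hr.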

[15] = molecular target: D(2) dopamine receptor (Homo sapiens) (UniProt P14416); test: Dopamine D2 receptor (DRD2) small molecule agonists, cell-based qHTS assay (AID 1963594); note: nearly all actives have a fitted effect of over 35% in size
Chain of D(2) dopamine receptor (Homo sapiens) (P14416 whole entry, looked up): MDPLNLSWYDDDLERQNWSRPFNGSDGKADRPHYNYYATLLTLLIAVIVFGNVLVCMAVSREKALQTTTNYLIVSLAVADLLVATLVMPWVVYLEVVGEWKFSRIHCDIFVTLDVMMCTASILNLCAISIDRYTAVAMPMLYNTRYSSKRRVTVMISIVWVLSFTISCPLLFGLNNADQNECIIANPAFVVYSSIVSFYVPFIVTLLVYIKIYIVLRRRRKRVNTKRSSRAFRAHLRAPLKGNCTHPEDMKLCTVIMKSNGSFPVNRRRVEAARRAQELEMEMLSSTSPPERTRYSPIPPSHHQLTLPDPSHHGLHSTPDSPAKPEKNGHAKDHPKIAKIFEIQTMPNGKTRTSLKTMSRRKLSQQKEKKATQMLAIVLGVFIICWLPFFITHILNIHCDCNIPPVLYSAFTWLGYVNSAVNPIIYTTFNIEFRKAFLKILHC
Outline: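 HEK293 cells stably expressing human DRD2, pre-treated with PDE inhibitor Ro20-1724 (0.1 mM final) and compound 10 min at room temperature, then stimulated with NKH477 (200nM […]) for 30 min. cAMP read by HTRF (665/620 nm).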

[16] = molecular target: D(2) dopamine receptor (Homo sapiens) (UniProt P14416); test: Dopamine D2 receptor (DRD2) small molecule antagonists, cell-based qHTS assay (AID 1963595; active = well fitted inhibition curve with a large enough effect in the signal ratio in the repeat runs, with a control signal flat; the % refers to the signal ratio)
Outline: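 HEK293 cells stably expressing DRD2 were preincubated with 0.1 mM Ro20-1724, then with compound for 10 min at room temperature. Cells were stimulated with 200 nM NKH477 plus 12 nM quinpirole for 30 min, and cAMP was read by HTRF.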

[17] = p53 small molecule agonists, cell-based qHTS assay with rat liver microsomes: qHTS cell viability counter screen (AID 1963580); note: nearly all actives have a fitted effect of over 45% in size
Outline: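 p53RE-bla HCT-116 cells were exposed 16 h at 37 C to compounds with rat liver microsomes (0.5 mg/mL) and NADPH (0.5 mg/mL). Viability was measured in the same wells as ATP content by CellTiter-Glo luminescence.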

[18] = p53 small molecule agonists, cell-based qHTS assay (AID 1963582; active = well fitted activation curve with a large enough effect in the signal ratio in the repeat runs, not every such curve was filed as active; the % refers to the signal ratio)
Outline: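 Agonist activity was scored from beta-lactamase FRET fluorescence in p53RE-bla cells treated 16 h at 37 C with compounds in DMSO, substrate incubation being 2 h at room temperature.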

[19] = cAMP Responsive Elements (CRE) small molecule agonists, cell-based qHTS assay (AID 1963590)
Outline: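 FRET-based beta-lactamase readout (LiveBLAzer B/G, 2 h RT) quantified CRE activation in HEK 293T CRE-bla cells after 3 h treatment with DMSO-dissolved compounds.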

[20] = p53 small molecule agonists, cell-based qHTS assay with human liver microsomes: qHTS cell viability counter screen (AID 1963579); note: nearly all actives have a fitted effect of over 45% in size
Outline: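 p53RE-bla cells (4,000/well) were pre-incubated 5 h at 37 C, then given compounds in DMSO plus human liver microsomes (0.5 mg/mL final) and NADPH (0.5 mg/mL final) for 16 h at 37 C. Viability was read by CellTiter-Glo luminescence.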

Measured: Potency

O=C(O)c1ccccc1Nc1cccc(C(F)(F)F)c1
13.7 µM (active) and inactive: [2]
not listed: [17] | [18] | [19] | [20]
inactive: all other assays above

O=C1CCc2ccccc2O1
not listed: [12] | [20]
inactive: all other assays above

Cc1ccncc1
not listed: [14] | [20]
inactive: all other assays above

Oc1ccc(O)cc1
active: [2] 60.8 µM and 61.1 µM and 21.1 µM
not listed: [7] | [19] | [20]
inactive: all other assays above

CCCCC(CC)COC(=O)c1ccc(C(=O)OCC(CC)CCCC)cc1 (centres undefined)
not listed: [8] | [14] | [20]
inactive: all other assays above

CCOCCOCCO
not listed: [14] | [15] | [20]
inactive: all other assays above

Cc1ccc2ncccc2c1
not listed: [15] | [18] | [20]
inactive: all other assays above

CC(=O)[C@@]1(O)CC[C@H]2[C@@H]3C[C@H](C)C4=CC(=O)C=C[C@]4(C)[C@@]3(F)[C@@H](O)C[C@@]21C
not listed: [8] | [9] | [10] | [11] | [14] | [20]
inactive: all other assays above

O=c1cc[nH]c(=O)[nH]1
not listed: [14] | [16] | [20]
inactive: all other assays above

CCOCCO
not listed: [7] | [8] | [14] | [15] | [20]
inactive: all other assays above

O=C(O)c1ccccc1C(=O)O
not listed: [10] | [17] | [20]
inactive: all other assays above

O=CCc1ccccc1
not listed: [7] | [20]
inactive: all other assays above

Cc1cc(C)c(O)c(C)c1
not listed: [7] | [17]
inactive: all other assays above

Cc1ccc(O)c(-n2nc3ccccc3n2)c1
active: [2] 60.6 µM and 27.3 µM and 5.96 µM
not listed: [7] | [20]
inactive: all other assays above

CCCCCCCCC/C=C/CC1CC(=O)OC1=O (centres undefined)
not listed: [8] | [18] | [20]
inactive: all other assays above
